In PubChem BioAssay:
Several values for one entry are separate records, joined by “and”; a condition that tells them apart may be missing. Identical values can stand only once. Activity calls are given as the source filed them.

How the values were obtained:
[1] = test system: Plasmodium falciparum Sir2 (PF13_0152, Sir2A); assay: pfSir2 binders on small-molecule microarrays, primary screen, biochemical, small-molecule microarray, 635 nm fluorescence (AID 1098); conditions: small-molecule microarray binding, fluorescence 635 nm; higher = more signal;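 also: score merges spot fluorescence intensity with its signal-to-noise ratio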
[2] = small-molecule microarray binders of probe aDKK1, primary screen, biochemical, biotinylated probe, 635/667 nm fluorescence (AID 1099); conditions: higher = more signal;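 also: score merges 667nm spot fluorescence with signal to noise across triplicate slides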
[3] = small-molecule microarray binders of probe aCHRDL2, primary screen, biochemical, biotinylated probe, 635/667 nm fluorescence (AID 1100); conditions: higher = more signal
[4] = splicing luciferase reporter signal modulators, primary screen, spliceosome inhibition project, cell-based, HEK293, splice +/- reporter (AID 1101); conditions: luminescence, 24 h, higher = more signal, called active from +8 up or from −8 down;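 also: HEK293 cells carrying a splicing-competent luciferase reporter gene; test concentration not given here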
[5] = target: Fibroblast growth factor 10 (Homo sapiens) (UniProt O15520); assay: FGF10 binders on small-molecule microarrays, primary screen, biochemical, small-molecule microarray, 635 nm fluorescence (AID 1102); conditions: FGF10 binding, fluorescence 635 nm, higher = more signal
[6] = test system: glycogen synthase kinase-3 (GSK3A per assay name; protocol says GSK3B); assay: GSK3 binders on small-molecule microarrays, primary screen, biochemical, small-molecule microarray, 635 nm fluorescence, GSK3A (AID 1103); conditions: small-molecule microarray binding, fluorescence 635 nm; higher = more signal; also: the record names both GSK3A and GSK3B
[7] = target: Epidermal growth factor receptor (Homo sapiens) (UniProt P00533); assay: EGFR binders on small-molecule microarrays, primary screen, biochemical, small-molecule microarray, 635 nm fluorescence (AID 1104); conditions: EGFR binding, higher = more signal;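 also: score merges 667 nm emission intensity with spot signal to noise over triplicate slides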
[8] = target: Follistatin-related protein 3 (Homo sapiens) (UniProt O95633); assay: FSTL3 binders on small-molecule microarrays, primary screen, biochemical, small-molecule microarray, 635 nm fluorescence (AID 1105); conditions: FSTL3 binding, higher = more signal;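 also: score merges emission near 667 nm and signal to noise per printed spot across three slides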
[9] = target: Dickkopf-related protein 1 (Homo sapiens) (UniProt O94907); assay: DKK1 binders on small-molecule microarrays, primary screen, biochemical, small-molecule microarray, 635 nm fluorescence scan (AID 1106); conditions: DKK1 binding, higher = more signal;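 also: score merges emission near 667 nm with signal to noise over three replicate slides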
[10] = test system: Inhibin beta A chain (activin A); assay: INHBA (activin A) binders on microarrays, primary screen, biochemical, small-molecule microarray, 635 nm fluorescence scan (AID 1107); conditions: small-molecule microarray binding, higher = more signal;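 also: mouse activin A protein probed at 4.33 µg/mL on printed slides; score merges bound-protein fluorescence near 667 nm with spot signal-to-noise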
[11] = test system: Human papillomavirus type 1a protein E7 (residues 44-93); assay: HPV1a E7 fragment binders on microarrays, primary screen, biochemical, small-molecule microarray, residues 44-93, 635 nm fluorescence (AID 1108); conditions: small-molecule microarray binding, fluorescence 635 nm; higher = more signal;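 also: E7 fragment applied at 1 µg/mL in TBST for 1 h at 4 C; score combines spot fluorescence with its signal to noise ratio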
[12] = modulators of HCV replicon luciferase signal, primary screen, HCV replication inhibitor project, Huh7 cells, luciferase reporter (AID 1109); conditions: 48 h, higher = more signal;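 also: huh7 hepatoma cells harbouring a luciferase neomycin HCV replicon reporter; luciferase luminescence as measure of HCV replicon replication; test concentration not given here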
[13] = target: Left-right determination factor 2 (Homo sapiens) (UniProt O00292); assay: LEFTY2 binders on small-molecule microarrays, primary screen, biochemical, small-molecule microarray, 635 nm fluorescence scan (AID 1110); conditions: LEFTY2 binding, higher = more signal
[14] = target: Calmodulin-1 (Homo sapiens) (UniProt P0DP23); assay: CALM1 binders on microarrays, EGTA buffer, profiling panel, biochemical, small-molecule microarray, Cy5-labelled CALM1 (AID 1111); conditions: Cy5-CALM1 binding fluorescence, higher = more signal;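 also: labelled calmodulin applied in Tris saline Tween buffer holding calcium plus EGTA and DTT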
[15] = target: Calmodulin-1 (Homo sapiens) (UniProt P0DP23); assay: calcium-bound CALM1 binders on microarrays, profiling panel, artefact control for SMM control-protein annotation, biochemical, small-molecule microarray, Cy5-labelled CALM1, plus calcium (AID 1112); conditions: Cy5-CALM1 binding fluorescence, higher = more signal;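 also: score merges spot fluorescence with signal to noise from triplicate slides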
[16] = small-molecule microarray binders of probe aWnt5a, primary screen, biochemical, biotinylated probe, 635/667 nm fluorescence (AID 1113); conditions: higher = more signal;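 also: score merges 667 nm fluorescence intensity with signal-to-noise per printed feature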
[17] = small-molecule microarray binders of probe aShh, primary screen, biochemical, biotinylated probe, 635/667 nm fluorescence (AID 1114); conditions: higher = more signal;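 also: probe is biotin-labelled aShh protein from a stem cell growth factor screen; measures binding of labelled protein to compounds printed on the slide; score merges feature fluorescence at 667 nm with signal-to-noise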
[18] = small-molecule microarray binders of probe aNog, primary screen, biochemical, biotinylated probe, 635/667 nm fluorescence (AID 1115); conditions: higher = more signal;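 also: probe is biotinylated aNog protein used at 0.15 µg/mL for 1 h at 4 C; z-score combines 667 nm fluorescence of each spot with its signal to noise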
[19] = target: Torsin-1A-interacting protein 1 (Homo sapiens) (UniProt Q5JTV8); assay: LAP1 binders from COS7 cell lysate, primary screen, small-molecule microarray, 635/667 nm fluorescence (AID 1116); conditions: COS7-hLAP1 lysate binding, 635 nm fluorescence, higher = more signal
[20] = target: Alpha-bungarotoxin (Bungarus multicinctus) (UniProt P60615); assay: alpha-bungarotoxin binders on microarray, profiling panel, artefact control for SMM control protein annotation, biochemical, small-molecule microarray, Alexa647 label, 635/667 nm fluorescence (AID 1117); conditions: alpha-BTX-A647 binding fluorescence, higher = more signal
Chain of Alpha-bungarotoxin (Bungarus multicinctus) (P60615 whole entry, looked up): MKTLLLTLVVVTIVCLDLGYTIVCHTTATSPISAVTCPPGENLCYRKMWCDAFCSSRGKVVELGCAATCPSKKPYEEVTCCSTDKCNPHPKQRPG

Chain of Epidermal growth factor receptor (Homo sapiens) (P00533 whole entry, looked up): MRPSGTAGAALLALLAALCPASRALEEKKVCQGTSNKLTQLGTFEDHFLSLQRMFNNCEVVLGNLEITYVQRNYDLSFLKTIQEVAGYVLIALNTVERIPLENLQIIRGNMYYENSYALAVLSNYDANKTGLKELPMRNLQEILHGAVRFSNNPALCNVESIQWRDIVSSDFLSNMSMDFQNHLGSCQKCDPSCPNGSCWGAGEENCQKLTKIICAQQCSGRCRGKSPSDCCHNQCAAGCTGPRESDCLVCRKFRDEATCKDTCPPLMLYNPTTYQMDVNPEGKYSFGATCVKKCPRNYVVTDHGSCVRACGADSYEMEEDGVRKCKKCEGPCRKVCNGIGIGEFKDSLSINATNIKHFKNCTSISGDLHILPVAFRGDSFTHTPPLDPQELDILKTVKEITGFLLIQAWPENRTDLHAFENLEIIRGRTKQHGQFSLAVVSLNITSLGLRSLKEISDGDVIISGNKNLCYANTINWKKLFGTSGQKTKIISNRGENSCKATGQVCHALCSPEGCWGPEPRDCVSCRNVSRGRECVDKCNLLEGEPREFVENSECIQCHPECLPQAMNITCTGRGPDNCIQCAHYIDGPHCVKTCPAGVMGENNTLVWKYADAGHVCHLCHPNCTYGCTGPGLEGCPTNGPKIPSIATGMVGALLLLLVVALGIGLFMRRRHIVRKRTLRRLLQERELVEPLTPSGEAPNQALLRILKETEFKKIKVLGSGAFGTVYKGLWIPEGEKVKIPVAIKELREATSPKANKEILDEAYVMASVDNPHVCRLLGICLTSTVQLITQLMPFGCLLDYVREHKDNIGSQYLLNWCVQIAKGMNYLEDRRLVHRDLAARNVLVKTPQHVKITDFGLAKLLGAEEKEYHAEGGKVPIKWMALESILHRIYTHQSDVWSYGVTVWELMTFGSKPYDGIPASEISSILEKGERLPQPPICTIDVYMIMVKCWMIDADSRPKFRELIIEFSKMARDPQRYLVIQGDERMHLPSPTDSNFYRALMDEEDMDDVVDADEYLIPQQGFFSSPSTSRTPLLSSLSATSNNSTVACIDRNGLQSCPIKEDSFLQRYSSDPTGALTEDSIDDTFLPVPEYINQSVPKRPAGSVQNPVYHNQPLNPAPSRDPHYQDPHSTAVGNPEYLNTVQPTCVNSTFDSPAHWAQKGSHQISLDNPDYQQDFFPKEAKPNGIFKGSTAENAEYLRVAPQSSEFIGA
Chain of Dickkopf-related protein 1 (Homo sapiens) (O94907 whole entry, looked up): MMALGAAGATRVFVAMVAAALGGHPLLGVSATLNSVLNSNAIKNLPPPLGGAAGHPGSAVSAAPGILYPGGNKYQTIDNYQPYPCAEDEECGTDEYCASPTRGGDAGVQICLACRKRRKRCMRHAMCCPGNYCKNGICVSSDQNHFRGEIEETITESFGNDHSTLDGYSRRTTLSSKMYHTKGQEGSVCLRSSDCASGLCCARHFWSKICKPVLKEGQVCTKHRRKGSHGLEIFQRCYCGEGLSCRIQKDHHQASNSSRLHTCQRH
Chain of Fibroblast growth factor 10 (Homo sapiens) (O15520 whole entry, looked up): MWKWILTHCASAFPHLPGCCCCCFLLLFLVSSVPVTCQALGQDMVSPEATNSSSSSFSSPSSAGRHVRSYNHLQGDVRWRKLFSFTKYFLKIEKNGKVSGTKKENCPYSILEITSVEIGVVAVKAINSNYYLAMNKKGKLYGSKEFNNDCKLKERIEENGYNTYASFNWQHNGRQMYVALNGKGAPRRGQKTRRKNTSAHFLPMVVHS
Chain of Torsin-1A-interacting protein 1 (Homo sapiens) (Q5JTV8 whole entry, looked up): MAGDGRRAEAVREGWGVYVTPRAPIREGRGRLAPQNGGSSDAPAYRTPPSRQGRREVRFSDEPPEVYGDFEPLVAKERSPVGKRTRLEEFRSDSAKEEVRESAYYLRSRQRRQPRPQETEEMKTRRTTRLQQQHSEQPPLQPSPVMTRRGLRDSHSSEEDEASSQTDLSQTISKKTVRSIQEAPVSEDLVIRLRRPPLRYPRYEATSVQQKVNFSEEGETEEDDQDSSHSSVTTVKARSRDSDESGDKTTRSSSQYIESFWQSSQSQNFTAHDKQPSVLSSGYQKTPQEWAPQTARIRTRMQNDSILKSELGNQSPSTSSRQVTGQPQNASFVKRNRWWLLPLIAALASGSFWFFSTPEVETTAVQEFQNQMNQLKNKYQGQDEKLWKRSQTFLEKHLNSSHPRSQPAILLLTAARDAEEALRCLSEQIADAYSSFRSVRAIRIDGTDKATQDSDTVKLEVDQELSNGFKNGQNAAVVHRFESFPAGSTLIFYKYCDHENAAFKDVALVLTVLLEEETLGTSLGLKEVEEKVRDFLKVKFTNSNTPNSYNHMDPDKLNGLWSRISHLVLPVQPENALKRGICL
Chain of Follistatin-related protein 3 (Homo sapiens) (O95633 whole entry, looked up): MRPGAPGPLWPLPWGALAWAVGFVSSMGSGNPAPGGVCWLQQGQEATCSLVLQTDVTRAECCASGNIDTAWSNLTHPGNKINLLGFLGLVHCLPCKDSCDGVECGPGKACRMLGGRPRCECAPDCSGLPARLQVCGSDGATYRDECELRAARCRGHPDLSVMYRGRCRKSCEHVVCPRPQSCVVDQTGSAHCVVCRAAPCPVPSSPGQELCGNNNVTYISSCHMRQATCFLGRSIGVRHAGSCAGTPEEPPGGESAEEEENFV
Chain of Left-right determination factor 2 (Homo sapiens) (O00292 whole entry, looked up): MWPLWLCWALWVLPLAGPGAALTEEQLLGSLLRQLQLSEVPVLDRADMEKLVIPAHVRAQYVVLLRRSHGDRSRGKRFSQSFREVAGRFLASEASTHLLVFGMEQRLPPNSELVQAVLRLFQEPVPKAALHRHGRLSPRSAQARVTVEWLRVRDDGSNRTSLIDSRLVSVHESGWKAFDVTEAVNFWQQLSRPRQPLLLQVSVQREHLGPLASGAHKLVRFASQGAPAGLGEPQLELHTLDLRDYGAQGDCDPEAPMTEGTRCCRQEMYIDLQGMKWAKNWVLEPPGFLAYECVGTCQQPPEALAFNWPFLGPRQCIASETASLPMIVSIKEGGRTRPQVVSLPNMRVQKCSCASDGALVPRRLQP

| SMILES | composite z-score [1] | composite z-score [2] | composite z-score [3] | z-score [4] | composite z-score [5] | composite z-score [6] | composite z-score [7] | composite z-score [8] | composite z-score [9] | composite z-score [10] | composite z-score [11] | z-score [12] | composite z-score [13] | composite z-score [14] | composite z-score [15] | composite z-score [16] | composite z-score [17] | composite z-score [18] | composite z-score [19] | composite z-score [20] |
| --- | --- | --- | --- | --- | --- | --- | --- | --- | --- | --- | --- | --- | --- | --- | --- | --- | --- | --- | --- | --- |
| COC(=O)CC=C[C@@H](C)[C@@H](CO)NS(=O)(=O)c1ccc(C)cc1 | 0.266 and 0.348 | -0.393 and -0.371 | -0.591 and -0.895 | 0.538 (inactive) and -0.445 (inactive) | 0.394 and 0.774 | 0.635 and 0.827 | 0.667 and 0.395 | 0.505 and 1.3 | 0.998 and 0.71 | 0.0232 and -0.0806 | -0.314 and 0.755 | -0.465 and -0.0825 | 0.632 and 0.966 | -0.442 and -0.343 | -1.01 and -0.837 | -0.0405 and -0.0994 | -0.522 and 0.111 | -0.0503 and 0.0287 | -0.145 and 0.808 | -0.309 and 0.0211 |
| COC(=O)C1=C(C)N(Cc2ccccc2)C2=C(C(C)=O)C[C@@](O)(C(=O)OC)C(=O)N2[C@@H]1c1ccccc1 | 1.58 and 0.326 | -0.301 and -0.205 | -0.764 and -0.229 | -0.805 (inactive) and -0.873 (inactive) | 0.988 and 0.0571 | 0.74 and -0.0162 | 0.381 and 0.348 | 0.869 and 0.521 | 0.801 and 0.478 | 0.522 and 1.28 | 0.594 and -0.54 | -0.347 and 1.11 | 0.85 and 0.187 | -1 and -0.501 | -1.13 and -0.338 | -0.0512 and -0.18 | 0.0465 and 0.0121 | 0.127 and -0.247 | 0.974 and -0.069 | -0.634 and 0.42 |
| Cc1ccc(S(=O)(=O)N[C@H]2COC(=O)[C@@H](C)COC(=O)[C@H](C)NC(=O)CC=C[C@H]2C)cc1 | 0.163 | -0.45 | -0.972 | 0.00442 (inactive) | 0.752 | 0.393 | 0.554 | 0.804 | 0.881 | -0.108 | -0.799 | -0.128 | 0.715 | -0.82 | -0.994 | 0.027 | 0.0538 | -0.234 | 1.09 | -0.458 |
| C#CCCCON=C1C[C@@H](O)[C@@H](O)[C@@H]2[C@@H]3C(=O)N(C4CCCCC4)C(=O)[C@@H]3CC[C@H]12 | 0.72 | 0.149 | -0.0642 | -0.285 (inactive) | 0.402 | 0.355 | 0.217 | 0.348 | 0.0938 | 0.24 | 0.774 | -0.147 | 0.16 | 0.974 | 0.244 | 0.454 | -0.0177 | -0.134 | 0.104 | 2.51 |
| CC(C)=NOC[C@@H](O)COCc1ccco1 | 1.21 | -0.254 | -0.0658 | 0.638 (inactive) | -0.341 | -1.15 | -0.298 | -0.628 | 0.421 | 0.912 | -1.92 | 0.797 | -0.168 | -0.614 | -0.142 | -0.172 | -0.138 | -0.342 | -0.2 | -1.1 |
| C=CCN(C(=O)C(c1cccs1)N(CCOCCO)C(=O)/C=C\C(=O)O)C(C)(C)C (stereo not given) | -1.45 and 1.17 | -0.214 and -0.188 | 0.336 and 0.718 | -0.0364 (inactive) and 0.0433 (inactive) | -1.34 and -1.24 | -1.46 and -0.651 | -1.21 and -0.944 | -1.64 and -1.94 | -2.14 and -2.17 | -0.96 and -1.53 | -1.34 and -0.3 | 0.399 and -0.274 | -2.67 and -2.46 | -1.36 and -0.361 | -0.183 and 0.48 | -0.154 and -0.239 | -0.174 and 0.151 | -0.0689 and 0.106 | 0.17 and -0.417 | -2.22 and -0.34 |
| C=C[C@H](C)[C@H](O)c1ccc(O)c2ccccc12 | -0.826 and -0.608 | -0.338 and -0.232 | 0.151 and -0.0669 | -2.7 (inactive) and -1.54 (inactive) | -1.16 and 0.187 | -0.0928 and -0.78 | -0.989 and 0.375 | -0.433 and -0.63 | -0.644 and -0.0107 | 0.794 and 0.956 | -0.523 and -0.557 | -1.28 and -0.876 | -0.796 and -0.399 | -1.09 and -1.04 | -0.75 and -1.04 | -0.244 and -0.12 | -0.0769 and -0.138 | -0.37 and -0.46 | 0.159 and -0.0387 | 0.594 and -0.204 |
| C[C@@H]1CC[C@@H](C(=O)O)N[C@H]1c1ccc(-c2ccco2)cc1 | 1.04 | -0.187 | -0.826 | 0.0295 (inactive) | 0.614 | 0.722 | 0.946 | 1.44 | 0.951 | 0.805 | -1.68 | -0.305 | 0.88 | -0.547 | -1.3 | -0.096 | -0.299 | 0.0023 | 0.195 | 0.0848 |
| C[C@@H]1CC[C@H]2C(=O)N3[C@@H](CC[C@@H](C)[C@@H]3c3ccc(-c4ccco4)cc3)C(=O)N2[C@H]1c1ccc(-c2ccco2)cc1 | 1.22 and 1.69 | 0.289 and 0.596 | 0.0051 and 1.11 | -0.328 (inactive) and -1.24 (inactive) | 0.765 and 1.37 | 1.32 and 1.28 | 0.737 and 1.7 | 1.36 and 1.4 | 1.25 and 1.68 | 1.01 and 1.92 | -0.496 and 0.292 | -0.207 and -0.734 | 0.714 and 1.31 | 1.07 and -0.328 | -0.355 and -1.5 | -0.113 and 0.0579 | 0.166 and -0.0626 | 0.274 and 0.223 | 1.07 and 0.704 | 1.92 and 3.43 |
| C=CCN(C(=O)C1N(C(C)(C)CO)C(=O)C2C(C(=O)O)C3C=CC21O3)C(C)(C)C (stereo not given) | -0.0242 and 0.712 | 0.338 and 0.0018 | 1.06 and 1.01 | 0.153 (inactive) and -0.231 (inactive) | -0.95 and -1.33 | -1.24 and -1.03 | -2.18 and -1.68 | -2.45 and -2.42 | -2.28 and -3.04 | -3 and -3.14 | -0.898 and 0.0796 | -0.276 and -0.577 | -3.78 and -1.84 | -0.742 and -0.353 | 0.271 and 0.369 | -0.286 and -0.148 | -0.138 | -0.183 and -0.0144 | -1.69 and 3.03 | -2.08 and 1.04 |
